# “And” between values parts separate entries of the source, which are not always exact repeats. Identical values can stand only once. The source holds several records for some structures; these can differ, active in one and inactive in another. The source made the active and inactive calls. Rule for the calls: active = hit-call score of the fitted dose curve at least 0.9, where 1 is the maximum; inactive = score below 0.9.
# Tests used:
# [1] = BSK_3C_VCAM1: BioMAP Diversity Plus: 3C Assay for Vascular cell adhesion molecule 1 (VCAM1) Biomarker Activity (AID 2282999); details: BioMAP 3C HUVEC, VCAM1 ELISA, cytokine-stimulated; actives raise or lower the signal
# Summary of the method: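 Vascular primary endothelium (human umbilical vein) was exposed to chemicals and assayed 24 h later. VCAM-1 levels came from ELISA, with DMSO serving as baseline for bidirectional fitting.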
# [2] = BSK_3C_Proliferation: Cell Proliferation Assessment in the BioMAP Diversity Plus: 3C Assay (AID 2283006); details: primary human endothelial cells (HUVEC);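 note: potency may reflect either rise or fall in cell number versus DMSO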
# Summary of the method: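 Proliferation as total protein: sulforhodamine B (0.1%) stain of TCA-fixed subconfluent human umbilical vein endothelial cells, absorbance 560 nm, 48 h after dosing. Activity fitted in both directions against DMSO baseline.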
# [3] = BSK_3C_Vis: BioMAP Diversity Plus: 3C Assay for Morphology Visualization (AID 2283025); details: primary human endothelial cells (HUVEC);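 note: fitted both ways so gain or loss versus DMSO counts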;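 for AC50: light microscopy image of cell morphology used as background control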
# Summary of the method: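 Light-microscopy visualization of HUVEC cultures at 24 h post-treatment, with DMSO as baseline for bidirectional fitting.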
# [4] = BSK_BE3C_SRB: Viability Assessment in the BioMAP Diversity Plus: BE3C Assay (AID 2283028); details: primary human bronchial epithelial cells
# Summary of the method: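 SRB total-protein staining (0.1%, after TCA fixation) of chemically dosed human bronchial epithelial primary cells at 24 h; DMSO serves as the negative control for bidirectional curve fitting.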
# [5] = read-out: Thrombomodulin, THBD (gene 7056); assay: BSK_3C_Thrombomodulin: BioMAP Diversity Plus: 3C Assay for Thrombomodulin Biomarker Activity (AID 2283029); details: primary human endothelial cells (HUVEC); actives raise or lower the signal
# Summary of the method: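 ELISA measurement of thrombomodulin on HUVEC surface 24 h after chemical dosing; activity fitted in both directions relative to DMSO vehicle.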
# [6] = read-out: Vascular cell adhesion molecule 1 (VCAM1), VCAM1 (gene 7412); assay: BSK_4H_VCAM1: BioMAP Diversity Plus: 4H Assay for Vascular cell adhesion molecule 1 (VCAM1) Biomarker Activity (AID 2283033); details: primary human endothelial cells (HUVEC); actives raise or lower the signal
# Summary of the method: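 VCAM-1 ELISA read 24 h after chemical dosing of HUVEC in the BioMAP 4H system, with gain or loss of signal fitted relative to DMSO. Parallel SRB staining (560 nm) checked overt cytotoxicity.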
# [7] = read-out: Interferon-gamma inducible Protein 10 (IP10), CXCL10 (gene 3627); assay: BSK_BE3C_IP10: BioMAP Diversity Plus: BE3C Assay for Interferon-gamma inducible Protein 10 (IP10) Biomarker Activity (AID 2283034); details: primary human bronchial epithelial cells; actives raise or lower the signal
# Summary of the method: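 IP-10 quantified by ELISA in human primary bronchial epithelial cell cultures at 24 hours post-dosing. Gain or loss of signal fitted relative to DMSO; parallel SRB staining assessed overt cytotoxicity.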
# [8] = read-out: Urokinase-type plasminogen activator receptor (uPAR), PLAUR (gene 5329); assay: BSK_BE3C_uPAR: BioMAP Diversity Plus: BE3C Assay for Urokinase-type plasminogen activator receptor (uPAR) Biomarker Activity (AID 2283039); details: primary human bronchial epithelial cells; actives raise or lower the signal;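 note: cells exposed to compound for one day before measurement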
# Summary of the method: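 uPAR levels were measured by ELISA after 24 h compound treatment of primary human bronchial epithelial cells, fitted in both directions relative to DMSO. Parallel SRB staining served as the cytotoxicity read-out.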
# [9] = read-out: Interleukin-6 (IL6), IL6 (gene 3569); assay: BSK_CASM3C_IL6: BioMAP Diversity Plus: CASM3C Assay for Interleukin-6 (IL6) Biomarker Activity for (AID 2283040); details: primary human coronary artery smooth muscle cells; actives raise or lower the signal
# [10] = read-out: E-selectin (Homo sapiens) (UniProt P16581); assay: BSK_LPS_Eselectin: BioMAP Diversity Plus: LPS Assay for Eselectin Biomarker Activity (AID 2283077); details: primary human HUVEC with PBMC; actives raise or lower the signal
# Summary of the method: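 Dose chemical onto LPS-driven HUVEC/PBMC co-culture; after 24 h, run ELISA for E-selectin; fit up- and down-going responses relative to DMSO control.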
# [11] = read-out: Interleukin-8 (IL8), CXCL8 (gene 3576); assay: BSK_LPS_IL8: BioMAP Diversity Plus: LPS Assay for Interleukin-8 (IL8) Biomarker Activity (AID 2283078); details: primary human HUVEC with PBMC; actives raise or lower the signal
# Summary of the method: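 In this LPS system, chemical-treated human umbilical vein endothelium/PBMC co-cultures were harvested at 24 h for IL-8 ELISA.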
# [12] = read-out: Interleukin-1 alpha (IL1a), IL1A (gene 3552); assay: BSK_LPS_IL1a: BioMAP Diversity Plus: LPS Assay for Interleukin-1 alpha (IL1a) Biomarker Activity (AID 2283080); details: primary human HUVEC with PBMC; actives raise or lower the signal
# Summary of the method: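 Primary human HUVEC and PBMC co-culture stimulated with LPS is dosed and harvested at 24 h. Both increases and decreases in ELISA-measured IL-1a are scored relative to DMSO.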
# [13] = BSK_LPS_PGE2: BioMAP Diversity Plus: LPS Assay for Prostaglandin E2 (PGE2) Biomarker Activity (AID 2283082); details: primary human HUVEC with PBMC; actives raise or lower the signal;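 for AC50: secreted prostaglandin E2 measured by ELISA in LPS-stimulated co-culture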
# Summary of the method: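 PGE2 release measured by ELISA in an LPS-activated co-culture of human umbilical vein endothelial cells and peripheral blood mononuclear cells, read at 24 h post-dosing. DMSO served as baseline for bidirectional curve fitting.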
# [14] = read-out: Tumor necrosis factor (Homo sapiens) (UniProt P01375); assay: BSK_LPS_TNFa: BioMAP Diversity Plus: LPS Assay for Tumour Necrosis Factor alpha (TNFa) Biomarker Activity (AID 2283085); details: primary human HUVEC with PBMC; actives raise or lower the signal;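 for AC50: TNFa protein level quantified by ELISA in the co-culture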
# Summary of the method: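 TNFa was quantified by ELISA in LPS-activated co-cultures of human endothelial cells and PBMC, 24 h post-dosing. Both increases and decreases versus DMSO were fitted.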
# CD38, CD38 (gene 952) = assay: BSK_SAg_CD38: BioMAP Diversity Plus: SAg Assay for CD38 Biomarker Activity (AID 2283087); details: primary human HUVEC with PBMC; actives raise or lower the signal
# Summary of the method: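 CD38 quantified by ELISA (fluorescence) in a superantigen-activated endothelial cell–PBMC co-culture at 24 h post-dose. Activity fitted in both directions relative to DMSO; parallel SRB and Alamar Blue cytotoxicity read-outs.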
# CD69, CD69 (gene 969) = assay: BSK_SAg_CD69: BioMAP Diversity Plus: SAg Assay for CD69 Biomarker Activity (AID 2283089); details: primary human HUVEC with PBMC; actives raise or lower the signal;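 note: cell surface CD69 protein quantified by ELISA with fluorescence detection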
# Summary of the method: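 Primary human vascular co-culture (umbilical vein endothelium with peripheral blood mononuclear cells) exposed to test chemical for 24 h. CD69 levels quantified by fluorescence ELISA; DMSO served as negative control for bidirectional fitting.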
# [15] = read-out: Monocyte Chemoattractant Protein-1 (MCP1), CCL2 (gene 6347); assay: BSK_SAg_MCP1: BioMAP Diversity Plus: SAg Assay for Monocyte Chemoattractant Protein-1 (MCP1) Biomarker Activity (AID 2283090); details: primary human HUVEC with PBMC; actives raise or lower the signal
# Summary of the method: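 Values derive from bidirectional fitting of ELISA-measured MCP1 against DMSO controls. Readings were taken 24 h after dosing human vascular endothelial cells co-cultured with peripheral blood mononuclear cells under superantigen stimulation.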
# [16] = read-out: Monokine induced gamma interferon (MIG), CXCL9 (gene 4283); assay: BSK_SAg_MIG: BioMAP Diversity Plus: SAg Assay for Monokine induced gamma interferon (MIG) Biomarker Activity (AID 2283092); details: primary human HUVEC with PBMC; actives raise or lower the signal
# Summary of the method: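 Endothelial cells and PBMC were co-cultured, exposed to test chemicals, and sampled 24 h later. MIG was measured by ELISA, and responses were fitted in both directions relative to DMSO.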
# [17] = BSK_SAg_PBMCCytotoxicity: PBMC Cytotoxicity Assessment in the BioMAP Diversity Plus: SAg Assay (AID 2283093); details: primary human HUVEC with PBMC;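 note: PBMC viability measured as Alamar Blue reduction fluorescence at 546/580 nm; fitted both ways against DMSO so a hit may be loss or gain of signal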;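 for AC50: PBMC superantigen activated with SEB plus TSST-1 one hour after compound addition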
# Summary of the method: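 Alamar Blue reduction (6 h, 546/580 nm) reports PBMC cytotoxicity after 90 h superantigen activation (SEB, TSST-1; 20 ng/mL final each) with 1 h compound pre-treatment. Gain or loss of signal fitted versus DMSO.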
# [18] = BSK_SAg_Proliferation: Cell Proliferation Assessment in the BioMAP Diversity Plus: SAg Assay (AID 2283095); details: primary human HUVEC with PBMC;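 note: relative cell number as total protein by SRB absorbance in sub-confluent culture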
# Summary of the method: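 Relative cell number in the endothelial cell/PBMC co-culture was quantified at 96 h by SRB staining (0.1% SRB, 10% TCA fixation, read at 560 nm). Curves were fitted in both directions relative to DMSO baseline.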
# Sequence of Tumor necrosis factor (Homo sapiens) (P01375 whole entry, looked up): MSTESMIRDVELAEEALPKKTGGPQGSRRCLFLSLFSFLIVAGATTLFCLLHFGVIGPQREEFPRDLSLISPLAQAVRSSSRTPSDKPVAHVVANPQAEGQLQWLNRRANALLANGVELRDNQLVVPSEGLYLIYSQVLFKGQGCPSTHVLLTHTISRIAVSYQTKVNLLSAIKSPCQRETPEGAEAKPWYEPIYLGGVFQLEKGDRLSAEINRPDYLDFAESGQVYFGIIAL
# Sequence of E-selectin (Homo sapiens) (P16581 whole entry, looked up): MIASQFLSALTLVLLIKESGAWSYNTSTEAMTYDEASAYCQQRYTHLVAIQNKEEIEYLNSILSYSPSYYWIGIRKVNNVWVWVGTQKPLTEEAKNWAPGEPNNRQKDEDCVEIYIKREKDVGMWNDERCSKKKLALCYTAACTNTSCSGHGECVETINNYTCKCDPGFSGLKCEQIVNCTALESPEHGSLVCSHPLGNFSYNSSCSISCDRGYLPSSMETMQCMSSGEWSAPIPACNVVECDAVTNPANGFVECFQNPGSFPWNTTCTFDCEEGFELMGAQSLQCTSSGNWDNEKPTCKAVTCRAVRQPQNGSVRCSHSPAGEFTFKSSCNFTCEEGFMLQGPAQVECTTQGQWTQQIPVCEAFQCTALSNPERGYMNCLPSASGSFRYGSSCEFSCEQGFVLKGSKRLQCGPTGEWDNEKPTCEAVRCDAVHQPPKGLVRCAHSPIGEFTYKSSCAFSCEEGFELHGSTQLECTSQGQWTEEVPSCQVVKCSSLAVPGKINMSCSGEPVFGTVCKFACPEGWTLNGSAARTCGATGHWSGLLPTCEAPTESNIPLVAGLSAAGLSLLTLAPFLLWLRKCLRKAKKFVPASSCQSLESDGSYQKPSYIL
smiles,measurement,setting,value
O=C(O)CCCc1ccc(N(CCCl)CCCl)cc1,AC50,[1],31.8 µM (active) and 28.7 µM (active)
same,AC50,[2],12.1 µM (active) and 6.56 µM (active)
same,AC50,[3],38.9 µM (active) and 38.6 µM (active)
same,outcome,[4],inactive
same,outcome,[5],inactive
same,AC50,[6],27.1 µM (active) and 25.4 µM (active)
same,AC50,[7],16.2 µM (active) and 20 µM (active)
same,outcome,[8],inactive
same,AC50,[9],15.8 µM (active) and 20 µM (active)
same,AC50,[10],20 µM (active)
same,outcome,[10],inactive
same,AC50,[11],25.4 µM (active)
same,outcome,[11],inactive
same,AC50,[12],34.8 µM (active) and 20 µM (active)
same,outcome,[13],inactive
same,AC50,[14],26.5 µM (active)
same,outcome,[14],inactive
same,AC50,"CD38, CD38 (gene 952)",26.6 µM (active) and 12.3 µM (active)
same,AC50,"CD69, CD69 (gene 969)",23.7 µM (active) and 20 µM (active)
same,AC50,[15],20 µM (active) and 27.2 µM (active)
same,outcome,[16],inactive
same,AC50,[17],20 µM (active)
same,outcome,[17],inactive
same,AC50,[18],16.4 µM (active) and 12.2 µM (active)
O=C1C=CC(=O)C=C1,AC50,[1],13.8 µM (active) and 20 µM (active)
same,AC50,[2],26.2 µM (active) and 6.35 µM (active)
same,AC50,[3],8.8 µM (active)
same,outcome,[3],inactive
same,outcome,[4],inactive
same,outcome,[5],inactive
same,AC50,[6],16.1 µM (active) and 20 µM (active)
same,AC50,[7],16.3 µM (active) and 30.9 µM (active)
same,outcome,[8],inactive
same,outcome,[9],inactive
same,AC50,[10],26.4 µM (active) and 30.4 µM (active)
same,AC50,[11],23.6 µM (active)
same,outcome,[11],inactive
same,AC50,[12],30.6 µM (active)
same,outcome,[12],inactive
same,AC50,[13],31.7 µM (active)
same,outcome,[13],inactive
same,AC50,[14],31.7 µM (active) and 18.7 µM (active)
same,AC50,"CD38, CD38 (gene 952)",30.4 µM (active) and 25.7 µM (active)
same,AC50,"CD69, CD69 (gene 969)",20 µM (active) and 22.9 µM (active)
same,AC50,[15],31.4 µM (active)
same,outcome,[15],inactive
same,AC50,[16],35.6 µM (active)
same,outcome,[16],inactive
same,AC50,[17],9.09 µM (active) and 7.38 µM (active)
same,AC50,[18],6.38 µM (active) and 3.38 µM (active)

# Reference: PubChem BioAssay (EPA / NIEHS)
